± gives the standard deviation of the averaged measurements. The full ranking holds about 33,000 sequences; the median of “E-score (rank enrichment, -0.5 to 0.5)” is about -0.0075, and the highest 2% start at about 0.23. The full list was thinned out, with the highest values kept by preference.
system: WT Max(13-93) synthetic (M65Nle); test: PBM 8-mer E-score (E-score (rank enrichment, -0.5 to 0.5)); higher = stronger preferential binding
Description: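 Protein binding microarray (universal PBM chip covering all 10-mers in fixed probe flanks) with chemically synthesized human Max(13-93) bHLH-LZ analogs (not full-length Max) bearing noncanonical residues (hArg, Tha, Aib, Nle at 65) and aromatic Cys staples. Read-out per 8-mer (and its reverse complement): E-score (rank-based enrichment, -0.5 to 0.5) and Z-score of median probe intensity.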

| Sequence | PBM 8-mer E-score |
| --- | --- |
| GAGTGGGA | -0.0159 ± 0.0035 |
| TGTATTAA | 0.173 ± 0.026 |
| ACGACATG | 0.0526 ± 0.047 |
| CCAACTCG | -0.00075 ± 0.037 |
| CACATGGG | 0.276 ± 0.0049 |
| GTAGCACA | -0.0865 ± 0.011 |
| CCGACCGC | -0.0589 ± 0.088 |
| CCTAATAA | 0.166 ± 0.01 |
| AACGAGAA | 0.242 ± 0.073 |
| GATGCATA | 0.0327 ± 0.027 |
| AATAGAGG | 0.00232 ± 0.055 |
| GGTGGTAA | 0.11 ± 0.1 |
| ACATGCTC | 0.272 ± 0.0055 |
| TAAGAACA | 0.243 ± 0.099 |
| CATAGGTA | 0.00152 ± 0.065 |
| ATGCAGGG | 0.0122 ± 0.03 |
| ACCCACGC | 0.113 ± 0.11 |
| ACATGAAC | 0.0506 ± 0.02 |
| GAGAGCTA | 0.1 ± 0.073 |
| ATGCCACA | 0.00378 ± 0.092 |
| ATATGTTC | 0.179 ± 0.0093 |
| AGAGTACG | -0.124 ± 0.0062 |
| CCTCCCCA | 0.258 ± 0.065 |
| GATTCCCA | -0.0229 ± 0.034 |
| CTATATTA | 0.221 ± 0.015 |

| Sequence | PBM 8-mer E-score |
| --- | --- |
| ATGTGGAC | 0.238 ± 0.018 |
| AAGCTCCC | -0.171 ± 0.036 |
| AAGTGTGG | 0.0251 ± 0.043 |
| AACGCATG | 0.305 ± 0.042 |
| CAGTGAAC | 0.0267 ± 0.035 |
| CAACCCTA | 0.00074 ± 0.036 |
| CTGGACAA | -0.0424 ± 0.18 |
| ATCATTTG | 0.0683 ± 0.013 |
| CGGACCTA | -0.0947 ± 0.063 |
| TGCATGCA | 0.201 ± 0.039 |
| TATGTGCA | 0.16 ± 0.02 |
| GATCCAGC | -0.241 ± 0.017 |
| AACATGGC | 0.118 ± 0.02 |
| TCTACAAA | 0.0553 ± 0.18 |
| ATATGTAC | 0.0738 ± 0.0056 |
| CATGACAA | 0.196 ± 0.036 |
| CGTTTTCA | 0.106 ± 0.036 |
| AATCACGA | 0.0321 ± 0.13 |
| CAACGCAG | -0.158 ± 0.021 |
| CCCTGGCG | -0.198 ± 0.061 |
| CTTAATGA | 0.0202 ± 0.07 |
| CGCAGGCA | -0.131 ± 0.12 |
| TATAATAA | 0.2203 ± 0.00023 |
| AGTTCCTA | -0.0137 ± 0.1 |
| CTATTACA | 0.14 ± 0.048 |

| Sequence | PBM 8-mer E-score |
| --- | --- |
| ATGGGCTA | 0.0445 ± 0.068 |
| ATTGCATG | 0.163 ± 0.15 |
| GATCTCGA | -0.159 ± 0.022 |
| ACGTGATA | 0.373 ± 0.04 |
| CATCTTCG | -0.0197 ± 0.078 |
| CACACGCC | 0.0838 ± 0.085 |
| TTAGCGAA | -0.0471 ± 0.069 |
| GGCTATAA | -0.0145 ± 0.049 |
| GTATAAAA | 0.2289 ± 0.0018 |
| ACAAGCAA | 0.239 ± 0.01 |
| ATTAATTA | 0.235 ± 0.13 |
| CCGTGAAA | -0.0191 ± 0.012 |
| ATGTGTGA | 0.18 ± 0.12 |
| GATAACCA | 0.24 ± 0.037 |
| AATGGGAA | 0.0482 ± 0.059 |
| TAACAAAA | 0.166 ± 0.0052 |
| AATTAATT | 0.262 ± 0.088 |
| ACGTGTGA | 0.192 ± 0.054 |
| ACCCACGA | -0.0551 ± 0.047 |
| ACTGGTTG | -0.086 ± 0.065 |
| GACATATA | 0.0052 ± 0.075 |
| AATCATCT | -0.0255 ± 0.056 |
| AATCATGA | 0.134 ± 0.038 |
| ATTTCTAA | -0.0149 ± 0.032 |
| AACCCGCT | 0.00053 ± 0.075 |

| Sequence | PBM 8-mer E-score |
| --- | --- |
| GCACGTGA | 0.4391 ± 0.0016 |
| GAAACAAA | 0.238 ± 0.025 |
| CTGACACA | -0.0349 ± 0.034 |
| CGCGTGCA | 0.285 ± 0.03 |
| ACAACACC | 0.158 ± 0.0054 |
| CGCATCAG | -0.138 ± 0.15 |
| AACCACAT | 0.282 ± 0.045 |
| GACGAACA | 0.0177 ± 0.055 |
| TATTACAA | 0.181 ± 0.024 |
| ACGTGGTC | 0.312 ± 0.022 |
| ATACTAAC | 0.159 ± 0.022 |
| ACAGTCCG | -0.0248 ± 0.0053 |
| CTAAAGCA | 0.0761 ± 0.037 |
| CCGTGGGA | -0.15 ± 0.023 |
| GAAGAACA | 0.209 ± 0.057 |
| AATGTGAC | -0.0272 ± 0.014 |
| CCGAGCGG | -0.0233 ± 0.11 |
| ACATGTCT | 0.222 ± 0.1 |
| ACATGGAG | 0.198 ± 0.015 |
| ACCACGGA | -0.207 ± 0.0078 |
| ATTAAGTG | 0.106 ± 0.19 |
| CCGACGCC | -0.139 ± 0.013 |
| AGTATTTA | 0.186 ± 0.058 |
| GCGTGGAA | 0.179 ± 0.049 |
| GTATTAAA | 0.188 ± 0.077 |

| Sequence | PBM 8-mer E-score |
| --- | --- |
| CACGTGCG | 0.48552 ± 0.00018 |
| ATCATAAG | 0.172 ± 0.039 |
| AATCGCCG | -0.197 ± 0.032 |
| ACCTTCCC | -0.0595 ± 0.1 |
| TAGAAATA | 0.251 ± 0.07 |
| ATATGGTA | 0.241 ± 0.069 |
| ATCATTGC | 0.0872 ± 0.064 |
| ATGTAATG | 0.16 ± 0.079 |
| GGGGACAA | -0.00341 ± 0.1 |
| AGTTTCAA | -0.0849 ± 0.1 |
| ATGCATGC | 0.203 ± 0.04 |
| GCCCCGAC | -0.0997 ± 0.092 |
| GCACATAC | 0.0278 ± 0.096 |
| CCAACCGG | -0.267 ± 0.0078 |
| ACCATTAA | 0.284 ± 0.11 |
| ATTAACAC | 0.247 ± 0.019 |
| AGTTATTG | 0.127 ± 0.066 |
| ACATATGG | 0.155 ± 0.071 |
| AAAAGTAA | 0.157 ± 0.0098 |
| ACCAGACA | -0.0218 ± 0.036 |
| ATATAAGA | 0.257 ± 0.1 |
| TACATGAA | 0.11 ± 0.053 |
| ATCAACAG | 0.106 ± 0.018 |
| CTTTATAA | 0.127 ± 0.026 |
| CACACAAA | 0.103 ± 0.13 |

| Sequence | PBM 8-mer E-score |
| --- | --- |
| CACCCGAG | -0.19 ± 0.056 |
| CATTCATC | 0.048 ± 0.036 |
| GAGATGCC | 0.078 ± 0.063 |
| GTGCCTCA | -0.133 ± 0.12 |
| CACGCTCG | 0.266 ± 0.035 |
| AGTAGTTC | -0.116 ± 0.027 |
| GCATGCGA | 0.238 ± 0.0068 |
| CTGAAGGA | -0.0478 ± 0.038 |
| AGCGCCTC | -0.185 ± 0.038 |
| GGTTAGGA | 0.0556 ± 0.043 |
| TTGATAAA | 0.25 ± 0.021 |
| GCGCTACA | -0.115 ± 0.006 |
| ATGCGCCA | 0.123 ± 0.11 |
| AATAAATA | 0.168 ± 0.017 |
| CAATCACA | 0.247 ± 0.019 |
| GAGAGGTA | -0.0899 ± 0.13 |
| ATTGGACC | -0.0681 ± 0.039 |
| ATGATAAT | 0.251 ± 0.078 |
| AACGTGCG | 0.188 ± 0.037 |
| AACGTGGT | 0.282 ± 0.0092 |
| GTATTCAC | 0.0929 ± 0.016 |
| ATGTGCAA | 0.203 ± 0.06 |
| GTCATAAC | 0.0805 ± 0.074 |
| ACGGGGAG | 0.0661 ± 0.065 |
| AATGCAAC | 0.172 ± 0.014 |

| Sequence | PBM 8-mer E-score |
| --- | --- |
| ATGATCGC | -5e-06 ± 0.043 |
| ATAATTAC | 0.232 ± 0.019 |
| AATTAAAG | 0.184 ± 0.068 |
| ACAAAATC | 0.106 ± 0.0076 |
| GCACGTCC | -0.0119 ± 0.016 |
| AAGTGTCT | -0.104 ± 0.07 |
| AAAATTTG | 0.027 ± 0.066 |
| ATCATGTG | 0.264 ± 0.022 |
| CGCTTAAG | -0.0549 ± 0.15 |
| CTAGACGC | -0.0678 ± 0.01 |
| CACGCGGC | 0.323 ± 0.0093 |
| ACGTGAAC | 0.0244 ± 0.025 |
| AAGATAAG | 0.152 ± 0.024 |
| AATGCCTG | -0.0228 ± 0.16 |
| ACACATGA | 0.186 ± 0.036 |
| GAAATCAA | 0.138 ± 0.029 |
| CAAACAGG | 0.0276 ± 0.019 |
| ACACGTGC | 0.4859 ± 0.0013 |
| GGTTTCAA | 0.077 ± 0.0057 |
| ACATGTTG | 0.239 ± 0.012 |
| AATGTATC | 0.168 ± 0.036 |
| AGTAACAT | 0.165 ± 0.019 |

From the supplement of paper PMC12636033
